Results filed as inconclusive are left out. A number with no mark means an inactive call. The source made the active and inactive calls. The call rests on the fitted dose curve; in most records, active means well fitted activation curve with a large enough effect in the repeat runs; inconclusive means weak or mixed curves; inactive means flat fitted curve, though single readings scatter. Peptide text beside a SMILES is read from it.
Potency means the concentration at half of the fitted maximal effect.

The test is described as follows: qHTS assay for small molecule agonists of the antioxidant response element (ARE) signaling pathway measured by Nrf2-dependant transcriptional activity (AID 720636). On activation: % of control where 0% means no effect. The settings on record: ARE-luc HepG2, Nrf2 luciferase reporter, 16 h; series mostly up to 92.4 µM; activation: at the top concentration. The source says:
National Center for Advancing Translational Sciences [NCATS] NIH Chemical Genomics Center [NCGC] U.S. Environmental Protection Agency [EPA] National Institutes of Environmental Health Sciences [NIEHS] National Toxicology Program [NTP] Assay Overview: The antioxidant response element (ARE) signaling pathway plays an important role in the cellular anti-oxidant defense. Exposure to stressors which are exogenous like ionizing radiations, chemicals, U-V light, and endogenous like cell signaling, metabolic processes or inflammation, reactive oxygen species (ROS), can induce oxidative stress in the cells. Oxidative stress has been implicated in the pathogenesis of a variety of diseases ranging from cancer to neurodegeneration. ARE-luc HepG2 cell line (Simmons et al., Current Chemical Genomics, 5:1-12, 2011) has been used for identifying the chemicals that induce oxidative stress. The cell line has an Nrf2-responsive luciferase reporter gene that has been engineered to measure Nrf2-dependant transcriptional activity.
Assay Protocol Summary: For measuring ARE induction; 2,000 ARE-luc HepG2 cells in 5 uL of assay medium containing 1% dialyzed FBS per well were dispensed into white wall/solid bottom 1536-well plates using a Flying Reagent Dispenser (FRD) (Aurora Discovery). The assay plates were incubated for 6 hr at 37 C to allow cell attachment to the well bottom, followed by the transfer of 23 nL compound or DMSO vehicle by a pin tool (Kalypsys). The plates were incubated for 16 hr at 37 C and 5% CO2, followed by the addition of 5 uL of ONE-GloTM luciferase reagent (Promega) into each well using FRD. After 30 min room temperature incubation, plates were read on a ViewLux plate reader (PerkinElmer).
With `CCCc1cc(=O)[nH]c(=S)[nH]1`, the Potency entry was “inactive”.

Turning to `CNC[C@H](O)c1ccc(O)c(O)c1`, the “activation” value was -0.204%.

`Nc1nc(Cl)nc2c1ncn2[C@H]1C[C@H](O)[C@@H](CO)O1`: the “activation” value is 1.57%.

Consider `CC(=O)N1CCN(c2ccc(OC[C@H]3CO[C@](Cn4ccnc4)(c4ccc(Cl)cc4Cl)O3)cc2)CC1`, for which the “activation” value is -0.797%.

As for `Nc1ccc(S(N)(=O)=O)cc1`, the “activation” value was -0.302%.

`O=c1c(O)c(-c2ccc(O)cc2O)oc2cc(O)cc(O)c12`: the “activation” value was 3.24%.

`COc1cc(OC)c(C(=O)CCCN2CCCC2)c(OC)c1`: the “activation” value was 0.248%.

For `CS(=O)(=O)OCCCCOS(C)(=O)=O`, the Potency entry is “inactive”.

Turning to `COC(=O)[C@H](Cc1ccccc1)NC(=O)[C@@H](N)CC(=O)O` (H-Asp-Phe-OMe), the Potency result was “inactive”.

As to `CC(=O)Nc1ccc(O)cc1`, the Potency result is “inactive”.

Regarding `CCN(CC)C(=S)SSC(=S)N(CC)CC`, the Potency is 27.3 µM (active).

For the compound `CC1(C)NC(=O)N(c2ccc([N+](=O)[O-])c(C(F)(F)F)c2)C1=O`, the “activation” value is 0.589%.

`CCc1nc(N)nc(N)c1-c1ccc(Cl)cc1`: the Potency entry was “inactive”.

As for `Cc1ccc(C)c(OCCCC(C)(C)C(=O)O)c1`, the Potency result was “inactive”.

As to `NS(=O)(=O)c1cc(C(=O)O)c(NCc2ccco2)cc1Cl`, the Potency result was “inactive”.

In the case of `CCCCC(CC)COC(=O)C(C#N)=C(c1ccccc1)c1ccccc1` (stereo unspecified), the “activation” value is -0.229%.

Values taken from PubChem BioAssay (NCATS).
